# ugtP null kill – kills S. aureus RN4220 lacking UgtP. S. aureus RN4220 ugtP deletion, OD600 growth, 16 h. growth inhibition, % (test concentration not listed). 0.54% of 330,000 active. AID 1259309; in the data active = growth inhibition above about 68%;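 also: plate controls were untreated wells for no effect and antibiotic for full effect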
# PrPC surface inh – reduces human prion protein on the cell surface. inhibition, % at 13.8 µM. cell surface PrPC, TR-FRET read-out. P04156. 0.43% of 370,000 active; in the data active = inhibition above about 24%; also: 0% = median of the test wells and 100% = reference compound wells
# PfHsp40 rescue – compounds rescuing yeast from Plasmodium falciparum HSP40 toxicity. S. cerevisiae expressing PfHsp40, growth rescue, ATP luminescence. growth rescue, % at 12.5 µM. 0.68% of 340,000 active. AID 504582; in the data active = growth rescue above about 28%, passing the limit was not always enough; inconclusive = no clear call, values can overlap the other calls;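 also: yeast W303a lacking pdr1 and pdr3 grown in galactose medium; growth measured after three days at 30 °C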
# RN4220 kill – S. aureus RN4220 growth inhibition. OD600, 16 h. inhibition, % (no concentration beside the values). 0.33% of 330,000 active; in the data active = inhibition above about 85%;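 also: plate controls were untreated cells for no effect and reference antibiotic for full effect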
# DUSP3 inh – DUSP3 (human) phosphatase inhibition. recombinant VHR phosphatase, pNPP absorbance. inhibition, % at 13.3 µM. 0.52% of 290,000 active. AID 1654; in the data active = inhibition above about 50%
# Target sequence (P51452 whole entry, looked up): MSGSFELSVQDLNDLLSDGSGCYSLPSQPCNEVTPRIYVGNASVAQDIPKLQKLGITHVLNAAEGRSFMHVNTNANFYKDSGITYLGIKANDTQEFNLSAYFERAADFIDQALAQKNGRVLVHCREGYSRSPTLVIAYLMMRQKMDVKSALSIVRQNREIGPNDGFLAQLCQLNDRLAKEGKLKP
# * hit, by the source's call; ? = inconclusive; / = no result shown. The list is not random: actives were taken first. Their share in the collection is about 1.8%.
SMILES,ugtP null kill,PrPC surface inh,PfHsp40 rescue,RN4220 kill,DUSP3 inh
CCOC(=O)c1c(C)sc2c1N(C(=O)CCl)c1cc(Cl)ccc1S2,93*,-7,0,64,19
CC(C)c1ccc(NC(=O)C(c2ccc3c(c2)OCO3)N2CCCCC2)cc1 (centres undefined),10,-1,1,-1,19
Clc1ccc2c(N/N=C/c3cccc(Br)c3)ccnc2c1,/,9,1,/,5
CCOC(=O)C(Cc1nc(OCc2ccccc2)cc(OCc2ccccc2)n1)=NO,87*,3,9,-1,/
CC(=NO)C(=O)NCCN1CCCCC1,1,/,/,6,/
CCCCC(=O)Nc1c(-c2cccc(OC)c2)c(=O)c2ccccc2n1C,12,-5,0,10,58*
Cc1ccc([C@H]2C(C(=O)O)=CC[C@@H](c3ccc(C(C)C)cc3)N2S(=O)(=O)c2ccc(C)cc2)cc1,-11,4,8,18,/
CC(C)OC(=O)CSc1nnc2c3ccccc3n(C)c2n1,4,-11,0,5,2
O=[N+]([O-])c1ccc(-c2cn(-c3ccc(Cl)cc3)cn2)cc1,/,-4,/,/,/
Cn1cccc1C=NNC(=O)CSc1nc2ccccc2[nH]1,4,/,/,5,/
O=C(NN=Cc1cccnc1)c1ccco1,6,/,/,2,/
O=C(COC(=O)c1cccnc1)Nc1ccc(F)cc1,3,-8,0,3,27
CCCCn1c(=O)c2c(nc3n2CCCN3Cc2ccccc2)n(C)c1=O,8,3,3,1,58*
COc1ccc2c(c1)[nH]c1c(N3CCN(Cc4ccc5c(c4)OCO5)CC3)ncnc12,17,6,1,11,14
COc1ccc2oc(=O)c(-c3csc(Nc4cccc(O)c4)n3)cc2c1,18,-1,449*,36,3
O=c1[nH]c(-c2ccccn2)nc(C(F)(F)F)c1Br,7,24,133*,17,13
CC(=O)N1c2ccc(S(=O)(=O)N3CCCC3)cc2CC1C(=O)NCc1ccccc1F (centres undefined),-3,-2,1,-4,56*
COC(=O)C1=C(c2cccc(Cl)c2)CC2CCC1N2C(=O)NCC1CC1 (centres undefined),-8,/,/,3,/
COC(=O)C1=C(C(=O)OC)C2N(Cc3ccccc3)c3ccccc3[C@@]23CC(CO)N(C(=O)NC2CCCC2)C3=N1 (some centres undefined),-1,/,/,0,/
CCOc1ccc2ccccc2c1C=NNC(=O)OC,20,/,/,6,/
CC1CCN(c2ccc3c(c2)S(=O)(=O)c2cccc(C(=O)NCC4CCCO4)c2C3=O)CC1 (centres undefined),4,/,/,6,/
C=CCn1c(NCc2cc(C)ccc2O)nc2ccccc21,-6,-4,0,-18,50*
CC(C)(C)OC(=O)C(Cc1ccccc1)NC(=O)c1nc[nH]c1C(=O)NC1CCNCC1 (centres undefined),-8,/,/,3,/
CCCNC1=C(C)C(=O)C2=C(C1=O)C(COC(N)=O)[C@]1(OC)C3NC3CN21 (some centres undefined),97*,0,2,99*,20
O=C(CSc1n[nH]c(-c2ccccc2O)n1)N1CCCc2ccccc21,-9,-2,5,6,52*
SMILES,ugtP null kill,PrPC surface inh,PfHsp40 rescue,RN4220 kill,DUSP3 inh
CCCCC(=O)N1CC=CC(c2ccc(OC)cc2)N(Cc2ccc(F)cc2)C(=O)C1 (centres undefined),7,/,/,6,/
Cc1ccc(Oc2nc3ccccc3n3cccc23)cc1,96*,-6,0,-10,17
NC(=O)c1c(Br)n(C2OC(CO)C(O)C2O)c2ncnc(N)c12 (centres undefined),/,0,-2,/,/
Cc1cc(C(=O)Nc2ccc(F)cc2C)n(-c2ccccc2)n1,6,-5,-2,2,12
COc1ccc(NC(=O)CSc2ccc(-c3ccccn3)nn2)cc1OC,2,-6,215*,-3,21
Cc1ccc(C)c(S(=O)(=O)N2CCN(Cc3ccc(O)c4ncccc34)CC2)c1,-4,8,323*,10,13
CC(=NNC(=O)C1(C)CC1(Br)Br)c1ccc([N+](=O)[O-])cc1 (centres undefined),4,/,/,0,/
COc1cc(C2NC(=O)NC(c3ccccc3)=C2C(C)=O)ccc1OCC#N (centres undefined),-2,8,0,-1,-12
Cc1cccc(C(=O)NC(=S)NNC(=O)Cc2ccccc2)c1,19,-5,229*,44,4
O=C(/C=C/c1ccco1)NC(=S)Nc1ccccc1,93*,4,5,2,4
O=C(c1ccccc1)c1ccc2ccccc2c1,18,1,0,7,/
Cc1nc2ccc(NC(=O)c3cccs3)cc2c(=O)n1Cc1ccc(Cl)cc1,18,6,31*,-1,13
c1ccc(C2=Nc3ccccc3OC2)cc1,9,0,50*,7,42
COc1ccc(C2CC=C(C(=O)O)C(c3cccc(Cl)c3)N2S(=O)(=O)c2ccccc2C)cc1 (centres undefined),-2,/,/,18,/
COc1ccc2nc3cc(Cl)ccc3c(Nc3cc(C(C)C)c(O)cc3C)c2c1,11,-2,2,53,5
O=C(Nc1ccc(-n2cnnn2)cc1)C1CCCN1C(=O)NC1CCCCC1 (centres undefined),3,-9,-1,0,21
CC(=O)NN1C(=O)c2ccccc2NC1c1cccc([N+](=O)[O-])c1 (centres undefined),18,-7,0,3,/
COc1ccc(C=NNC(=O)c2cccnc2)c(C(=O)O)c1OC,6,/,/,3,/
CCn1cc(C(=O)O)c(=O)c2cnc(N3CCN(C(=S)NC(=O)c4ccc(OC)cc4)CC3)nc21,86*,7,-2,46,-29
Cc1csc2nc3cc(C(N)=O)ccc3c(=O)n12,-2,-1,0,8,30
CCCCCCSc1ccc([C@H]2N[C@@](CC(C)C)(C(=O)OC)[C@H]3C(=O)N(C)C(=O)[C@@H]23)cc1,-1,2,47*,-21,/
O=C(CSc1nc2ccccc2o1)NN=Cc1ccc(C(=O)O)cc1,-1,/,/,4,/
COC[C@H]1OC(=O)c2coc3c2[C@@]1(C)C1=C(C3=O)[C@@H]2CCC(=O)[C@@]2(C)C[C@H]1OC(C)=O,/,-11,123*,/,/
COc1ccccc1N1CCN(C2CCCN(C(=O)C3=NN(C)C(=O)CC3)C2)CC1 (centres undefined),5,-5,0,2,52*
CCS(=O)(=O)N1Cc2ccccc2CC1C(=O)NCC12CC3CC(CC(C3)C1)C2 (centres undefined),-2,1,2,5,20
CC(=NOC(=O)c1c(-c2c(Cl)cccc2Cl)noc1C)c1cnccn1,4,/,/,4,/
C=CCNC(=O)CC(=O)NN=Cc1ccccc1F,-6,/,/,2,/
O=C(O)c1ccc(NN=Cc2ccc(OC(=O)c3ccccc3Cl)cc2)cc1,-15,/,/,5,/
N#C/C(=C(/O)COc1ccccc1)c1nnc2n1CCCCC2,4,4,31*,1,6
Cc1ccc(-c2nc(Nc3cccc(O)c3)c3ccccc3n2)cc1,67,2,30*,61,/
